Screening data (PubChem BioAssay)
Pf growth 96h: P. falciparum growth inhibition at 96 hour, primary screen for plastid delayed-death inhibitors; P. falciparum luciferase reporter growth, 96 h; Potency, µM (highest dose often 28.7 µM), most hits filed as inhibitors; actives 6.9% (n = 320,000)
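Erythrocytes infected with luciferase-expressing P. falciparum were dispensed at 2% hematocrit and 0.05% parasitemia (final), then incubated with compounds 96 hours at 37 C in 5% CO2. Luminescence after detection reagent addition reported growth.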
AmpC inh detg: blocks E. coli AmpC beta-lactamase in detergent assay | P00811 | AmpC hydrolysis of nitrocefin, absorbance 480 nm, 0.01% Triton | Potency, µM (doses to about 114 µM), usual class: inhibitors | actives 0.041% (n = 370,000) | AID 485294; note: nearly all actives have a fitted effect of over 25% in size
Target sequence (P00811 whole entry, looked up): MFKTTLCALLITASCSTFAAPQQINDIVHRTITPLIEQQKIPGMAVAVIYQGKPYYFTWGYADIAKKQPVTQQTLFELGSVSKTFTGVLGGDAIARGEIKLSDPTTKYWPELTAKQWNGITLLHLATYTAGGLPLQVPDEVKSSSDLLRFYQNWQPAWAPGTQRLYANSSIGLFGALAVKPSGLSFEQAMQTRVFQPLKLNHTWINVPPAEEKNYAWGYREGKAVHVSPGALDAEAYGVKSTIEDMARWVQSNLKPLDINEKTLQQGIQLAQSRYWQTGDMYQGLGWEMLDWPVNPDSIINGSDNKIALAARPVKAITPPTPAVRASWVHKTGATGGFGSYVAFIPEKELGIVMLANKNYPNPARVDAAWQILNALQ
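20 mM phosphate pH 7.0 + 0.01% (detergent screen) or 0.0001% Triton X-100; 5.3 nM AmpC reagent; cpd preinc 15 min RT; nitrocefin (800 uM stock) to start; A480 q20 s × 4 min; Activity was normalised to no-enzyme and no-compound control wells.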
AmpC no deterg: inhibitors of E. coli AmpC beta-lactamase without detergent; Potency, µM (doses to about 57.1 µM), hits mostly inhibitors; AmpC nitrocefin hydrolysis, absorbance 480 nm, 0.0001% Triton; P00811; actives 0.52% (n = 330,000); note: nearly all actives have a fitted effect of over 20% in size
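20 mM phosphate pH 7.0 + 0.01% (detergent screen) or 0.0001% Triton X-100; 5.3 nM AmpC reagent; cpd preinc 15 min RT; nitrocefin (800 uM stock) to start; A480 q20 s × 4 min; Activity was normalised to no-enzyme and no-compound control wells.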
HCV inh: blocks hepatitis C virus; Huh7.5.1 HCVcc-Cre infection, luciferase reporter, 44 h; Potency, µM (series often up to 41.8 µM), hits mostly inhibitors; actives 3.4% (n = 340,000); AID 651820
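A cell-based infection assay in which seeded cells (1,000 per well) receive test compound after 4 h, are inoculated with HCVcc-Cre at approximately 0.5 moi, and are incubated 44 h before luminescence detection.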
Pf growth 48h: P. falciparum growth inhibition at 48 hours (one generation). P. falciparum luciferase growth in erythrocytes, 48 h. Potency, µM (top dose mostly 28.7 µM), usual class: inhibitors. actives 5.9% (n = 310,000). AID 504832
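Luciferase-expressing parasites in RBCs, 2% Hct / 0.1% parasitemia final; RPMI 1640 + 0.5% Albumax; 37 C, 5% CO2, one generation; luminescence read-out, lower signal = inhibition.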
AMA1-RON2 inh: inhibitors of Plasmodium falciparum AMA1-RON2 interaction; AlphaScreen AMA1-biotinylated RON2 peptide binding; Potency, µM (series often up to 58.2 µM), actives largely listed as inhibitors; actives 0.2% (n = 360,000); AID 720542; note: nearly all actives have a fitted effect of over 45% in size
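AMA1 (3D7) with his tag at 25 nM final met compounds first, then biotinylated RON2 peptide at 25 nM; detection used donor plus acceptor beads, 10 µg/mL apiece, read by AlphaScreen after 30 min at room temperature.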
Each line names hits and unclear results; the compound was inactive in the other large screens. A selection: hits, their analogues and other compounds. The true share with any hit is near 11%. Calls come from the whole dose curve; as a rule, active = well fitted curve in the direction sought with a large enough effect; inconclusive = small, poorly fitted or top-dose-only effect, or another doubt; inactive = no such curve, though single readings can be large; an effect the other way counts as inactive or inconclusive.

O=[N+]([O-])c1ccc(N2CCOCC2)cc1SCc1ccco1	HCV inh 11µM, AMA1-RON2 inh inconclusive
CC1CC(=O)Nc2ccccc2N1S(=O)(=O)c1ccccc1 (stereo not drawn)	AmpC no deterg inconclusive, AMA1-RON2 inh inconclusive
CCOc1ccccc1C1C(C(=O)N2CCCCC2)=C(C)Nc2nc3ccccc3n21 (stereo not drawn)	none (no result: Pf growth 96h, AmpC no deterg, HCV inh, Pf growth 48h, AMA1-RON2 inh)
COc1ccc(NC(=O)C2=C(C)Nc3nc(SCc4ccccc4)nn3C2c2cc(OC)ccc2OC)cc1 (stereo not drawn)	none (no result: Pf growth 96h, AmpC no deterg, HCV inh, Pf growth 48h, AMA1-RON2 inh)
Cc1cccc(CC(=O)N2CCC(n3nccc3NC(=O)C3CC3)CC2)c1	none (no result: HCV inh)
CC1CCCCC1NC(=O)c1c(O)nc2ccccn2c1=O (stereo not drawn)	Pf growth 96h 5.2µM, Pf growth 48h 5.2µM
O=C(CSc1ccsc1[N+](=O)[O-])NCc1ccco1	Pf growth 96h inconclusive, Pf growth 48h 11.7µM
Cc1ccc(OCc2nc3ccccc3n2Cc2ccccc2Cl)cc1	none (no result: Pf growth 96h, AmpC no deterg, HCV inh, Pf growth 48h, AMA1-RON2 inh)
CCOc1ccc(-n2c(Cc3cc(=O)[nH]c(=O)[nH]3)nnc2SCc2cccnc2)cc1	Pf growth 96h 13.1µM (no result: HCV inh, Pf growth 48h, AMA1-RON2 inh)
Nc1ncnc2oc(-c3ccco3)c(-c3ccco3)c12	Pf growth 96h inconclusive, HCV inh 11µM, AMA1-RON2 inh inconclusive
CC(C)C(=O)Nc1ccc2nc(SCC(=O)N3CCCC3)sc2c1	none (no result: Pf growth 96h, AmpC no deterg, HCV inh, Pf growth 48h, AMA1-RON2 inh)
CC(CCc1ccccc1)NC(=O)COC(=O)c1ccc(NC(=O)CC#N)cc1 (stereo not drawn)	Pf growth 96h inconclusive, Pf growth 48h 12µM
COCc1cc(=O)[nH]c(SCCS(=O)(=O)c2ccc(C)cc2)n1	Pf growth 48h 2.3µM
O=C(Nc1ccnn1C1CCN(Cc2ccc(O)c(Cl)c2)CC1)C1CCCC1	Pf growth 96h inconclusive, Pf growth 48h 2.1µM
CN1CCN(c2ccc(NC(=O)COc3ccccc3)cc2Cl)CC1	none
Cc1ccc(NC(=O)C[n+]2ccn(C3=C([O-])c4ccccc4C3=O)c2)cc1	none
CCCCCSc1ncnc2c1sc1nc(N3CCOCC3)c3c(c12)CCCC3	none (no result: Pf growth 96h, AmpC no deterg, HCV inh, Pf growth 48h, AMA1-RON2 inh)
CC(CC(=O)N1CCN(c2cccc(Cl)c2)CC1)S(=O)(=O)c1ccc2c(c1)NC(=O)CO2 (stereo not drawn)	Pf growth 96h inconclusive, HCV inh 6.3µM, Pf growth 48h inconclusive
CC1=CC(=C(C#N)c2nc3ccccc3s2)C=C(C)N1CC1CCCO1 (stereo not drawn)	Pf growth 96h 2.9µM, HCV inh 11µM, Pf growth 48h inconclusive
c1ccc2c(c1)nc(Nc1ccc(N3CCCCC3)cc1)c1nncn12	HCV inh inconclusive
CC(CC(=O)NCc1ccco1)S(=O)(=O)c1ccc2c(c1)CCN2C(=O)C1CC1 (stereo not drawn)	Pf growth 96h 8.3µM
CCc1ccc2c(COC(=O)c3n[nH]c4ccccc34)cc(=O)oc2c1	HCV inh 10µM
CCc1cccc(C)c1NC(=O)C1CCCN1S(=O)(=O)c1cccc2nsnc12 (stereo not drawn)	none (no result: Pf growth 96h, AmpC no deterg, HCV inh, Pf growth 48h, AMA1-RON2 inh)
O=C(NC1CCCC1)C(=O)N(Cc1cccnc1)C(C(=O)NCc1ccco1)c1ccccc1F (stereo not drawn)	none
CC(C)N(Cc1nc(-c2ccc(Cl)cc2)no1)C(=O)c1ccco1	none (no result: Pf growth 96h, AmpC no deterg, HCV inh, Pf growth 48h, AMA1-RON2 inh)
N=c1c(C(=O)NC2CCCCC2)cc2c(=O)n3ccccc3nc2n1Cc1ccccc1	Pf growth 96h 5.86µM, HCV inh 11.2µM, Pf growth 48h inconclusive
CC(C)CCN(CCC(C)C)CC(O)Cn1c2ccccc2c(=O)c2ccccc21 (stereo not drawn)	Pf growth 96h inconclusive, HCV inh inconclusive, Pf growth 48h 1.65µM
CCOC(=O)C1=C(COC(=O)/C=C/c2ccc(OC)cc2)NC(=O)NC1C (stereo not drawn)	HCV inh 3.2µM, Pf growth 48h inconclusive
CSc1nc2c(c(=O)n1Cc1ccccc1)SC(C)C2 (stereo not drawn)	Pf growth 48h 11.7µM
COc1cccc(C(=O)Nc2ccc(-c3cn4cccnc4n3)cc2)c1OC	none (no result: Pf growth 96h, AmpC no deterg, HCV inh, Pf growth 48h, AMA1-RON2 inh)
Cc1ccc(-c2cccc(C(=O)NCc3ccccc3)n2)c2ccccc12	Pf growth 96h 13µM, HCV inh inconclusive, Pf growth 48h inconclusive
CCOc1ccc(C2=C(C=Nc3c(C)n(C)n(-c4ccccc4)c3=O)C(c3ccc(F)cc3)c3ccccc3O2)cc1 (stereo not drawn)	Pf growth 96h 0.29µM (no result: Pf growth 48h)
O=C1N(c2ccccc2C(F)(F)F)O[C@]1(c1ccccc1)C1CCCCC1	Pf growth 96h 1µM, Pf growth 48h inconclusive
O=C(Oc1ccccc1)c1cccnc1Oc1ccccc1	AmpC inh detg 40µM
CC1CCCCC1NC(=O)c1cc2c(=O)n3ccccc3nc2n1C (stereo not drawn)	Pf growth 96h 2.3µM, AmpC inh detg inconclusive
CCOc1ccc(CNC(=O)c2cc3c(s2)-c2ccccc2OC3)cc1	none (no result: Pf growth 96h, AmpC no deterg, HCV inh, Pf growth 48h, AMA1-RON2 inh)
CN(C)S(=O)(=O)c1ccc(N2CCCC2)c(C(=O)N2CCN(S(=O)(=O)c3cccc(F)c3)CC2)c1	AmpC inh detg inconclusive, HCV inh inconclusive, Pf growth 48h 10µM
CCOc1ccc(C2SCC(=O)N2c2c(C)n(C)n(-c3ccccc3)c2=O)cc1 (stereo not drawn)	AmpC inh detg inconclusive
COc1ccc(CNC(=O)CC(c2ccc(OC)cc2)N2Cc3ccccc3C2=O)cc1 (stereo not drawn)	none (no result: Pf growth 96h, AmpC no deterg, HCV inh, Pf growth 48h, AMA1-RON2 inh)
O=C(NCc1cccc(Br)c1)c1cccn1-c1nnc(N2CCCCC2)s1	none (no result: Pf growth 96h, AmpC no deterg, HCV inh, Pf growth 48h, AMA1-RON2 inh)
Fc1cc(F)c(C2SCCN2C(=S)Nc2cccc(C(F)(F)F)c2)c(F)c1 (stereo not drawn)	Pf growth 96h 2.94µM, Pf growth 48h inconclusive
CCOC(=O)N1CCC(n2c(SCC(=O)NCCC3=CCCCC3)nc3ccccc3c2=O)CC1	Pf growth 96h inconclusive, HCV inh inconclusive, Pf growth 48h 9.3µM
Cc1ccc(Cn2c(C(C)NC(=O)c3ccccc3)nc3ccccc32)cc1 (stereo not drawn)	none (no result: Pf growth 96h, AmpC no deterg, HCV inh, Pf growth 48h, AMA1-RON2 inh)
Cc1csc2nc(O)c(C(=O)NC3CCCCC3C)c(=O)n12 (stereo not drawn)	Pf growth 96h inconclusive, HCV inh inconclusive, Pf growth 48h 7.4µM
CCN(CC)S(=O)(=O)c1cc(NC(=O)CSc2nc3c(cc2C#N)C(=O)CC(C)(C)C3)ccc1C	Pf growth 96h 2.6µM, AmpC inh detg inconclusive, HCV inh inconclusive, Pf growth 48h 3.7µM
CCOC(=O)C(C)Sc1nnc(Cc2cc(=O)[nH]c(=O)[nH]2)n1-c1ccc(OCC)cc1 (stereo not drawn)	Pf growth 96h 9.28µM (no result: Pf growth 48h)
